# Data taken from paper PMC4053984, “DNA binding specificities of the long zinc-finger recombination protein PRDM9”.
# Target: PRDM9Cst (Mus musculus (CAST/EiJ))
# Experiment: competition EMSA; competition against biotin-labeled 75-bp Hlx1 B6 oligo; 10 mM Tris pH 7.5, 50 mM KCl, 1 mM DTT, 50 ng/ul poly(dI/dC), 0.05% NP-40, crude E. coli extract 3 ul in 20 ul; 1 h with unlabeled competitor, then 4 h with biotin-labeled 75-bp Hlx1; temperature not stated; high values mean tight binding
# Conditions: tags: N-terminal His tag (pBAD/HisB); dsDNA, one strand shown
# PRDM9Cst (Mus musculus (CAST/EiJ)), sequence (chain, as listed by the source): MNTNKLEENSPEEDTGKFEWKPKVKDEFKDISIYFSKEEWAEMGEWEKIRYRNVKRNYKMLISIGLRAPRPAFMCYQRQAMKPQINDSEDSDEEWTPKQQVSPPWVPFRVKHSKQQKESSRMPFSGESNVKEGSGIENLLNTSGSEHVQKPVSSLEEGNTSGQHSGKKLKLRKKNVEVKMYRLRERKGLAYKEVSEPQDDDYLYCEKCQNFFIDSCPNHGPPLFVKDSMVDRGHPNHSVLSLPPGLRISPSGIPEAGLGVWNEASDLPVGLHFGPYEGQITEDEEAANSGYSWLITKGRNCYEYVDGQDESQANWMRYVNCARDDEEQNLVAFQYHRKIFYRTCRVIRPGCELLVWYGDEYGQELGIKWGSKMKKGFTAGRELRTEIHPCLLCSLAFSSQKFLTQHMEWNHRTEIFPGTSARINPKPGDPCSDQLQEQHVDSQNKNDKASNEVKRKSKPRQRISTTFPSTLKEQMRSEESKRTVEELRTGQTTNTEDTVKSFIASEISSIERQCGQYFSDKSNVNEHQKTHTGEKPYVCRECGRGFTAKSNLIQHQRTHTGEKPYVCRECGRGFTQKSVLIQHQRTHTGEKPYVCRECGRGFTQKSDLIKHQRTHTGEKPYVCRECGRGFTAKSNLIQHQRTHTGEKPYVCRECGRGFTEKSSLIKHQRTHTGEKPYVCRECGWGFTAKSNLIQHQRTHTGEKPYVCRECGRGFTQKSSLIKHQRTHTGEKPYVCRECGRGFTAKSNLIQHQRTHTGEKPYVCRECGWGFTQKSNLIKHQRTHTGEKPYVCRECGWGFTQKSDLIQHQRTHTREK
row,Sequence,binding signal
1,ATAGTGTGCAGACTTGGACCCTGCACTTTCTTT,"-0.1 Bmut (0 = wild type, -1 = scrambled)"
2,ATAGTGTGCAGACTTGGACCCTGCCCTATCTTT,"0.13 Bmut (0 = wild type, -1 = scrambled)"
3,ATAGTGTGCAGACTTGGACCCTGCCCTTTATTT,"0.05 Bmut (0 = wild type, -1 = scrambled)"
4,ATAGTGTGCAGAATTGGACCCTGCCCTTTCTTT,"-0.1 Bmut (0 = wild type, -1 = scrambled)"
5,ATAGTGTGCAGACTTGGACCCTGCCCTTGCTTT,"-0 Bmut (0 = wild type, -1 = scrambled)"
6,ATAGTGTGCAGACTTGGACCCTGCCCTTTGTTT,"-0 Bmut (0 = wild type, -1 = scrambled)"
7,ATAGTGTTCAGACTTGGACCCTGCCCTTTCTTT,"-0.4 Bmut (0 = wild type, -1 = scrambled)"
8,ATAGTGTGCAGACTTGGACCCTGCTCTTTCTTT,"-0.2 Bmut (0 = wild type, -1 = scrambled)"
9,ATAGTGTGCAGACTTGGACCCTGCCCTTTCTTC,"0.14 Bmut (0 = wild type, -1 = scrambled)"
10,ATAGTGTGCAGACTTGGACCCTGCCCTTTCTTT,"0 Bmut (0 = wild type, -1 = scrambled)"
11,ATAGTGTGCAGACTTGGACCCTTCCCTTTCTTT,"-0.3 Bmut (0 = wild type, -1 = scrambled)"
12,ATAGTGTGCAGATTTGGACCCTGCCCTTTCTTT,"0.1 Bmut (0 = wild type, -1 = scrambled)"
13,ATAGCGTGCAGACTTGGACCCTGCCCTTTCTTT,"-0.5 Bmut (0 = wild type, -1 = scrambled)"
14,ATAGTGTGCAGACTTGTACCCTGCCCTTTCTTT,"-0.8 Bmut (0 = wild type, -1 = scrambled)"
15,AAAGTGTGCAGACTTGGACCCTGCCCTTTCTTT,"0 Bmut (0 = wild type, -1 = scrambled)"
16,CTAGTGTGCAGACTTGGACCCTGCCCTTTCTTT,"-0.1 Bmut (0 = wild type, -1 = scrambled)"

row,Sequence,binding signal
1,ATAGTGCGCAGACTTGGACCCTGCCCTTTCTTT,"-0.2 Bmut (0 = wild type, -1 = scrambled)"
2,ATAATGTGCAGACTTGGACCCTGCCCTTTCTTT,"-0.4 Bmut (0 = wild type, -1 = scrambled)"
3,ATAGTGTGCAGACATGGACCCTGCCCTTTCTTT,"-0.7 Bmut (0 = wild type, -1 = scrambled)"
4,ATAGTGTGCAGACTTGGACCCTGCCGTTTCTTT,"0.04 Bmut (0 = wild type, -1 = scrambled)"
5,ATAGTGTGCAGACTTGGACCCAGCCCTTTCTTT,"0.01 Bmut (0 = wild type, -1 = scrambled)"
6,ATAGTTTGCAGACTTGGACCCTGCCCTTTCTTT,"-0.3 Bmut (0 = wild type, -1 = scrambled)"
7,ATAGTGTGCAGACTTGGACCCTGCCCATTCTTT,"0.09 Bmut (0 = wild type, -1 = scrambled)"
8,ATAGTGTGCAGACTTGGACCCTGCCCTTCCTTT,"-0.1 Bmut (0 = wild type, -1 = scrambled)"
9,ATAGTGTGCAGACTTAGACCCTGCCCTTTCTTT,"-0.1 Bmut (0 = wild type, -1 = scrambled)"
10,ATAGTGTACAGACTTGGACCCTGCCCTTTCTTT,"0.1 Bmut (0 = wild type, -1 = scrambled)"
11,ATAGTGTGCAGACTTGGACCCTGCCCTTTCGTT,"0.12 Bmut (0 = wild type, -1 = scrambled)"
12,ATAGTGTGCAGACTTGGACCCTGACCTTTCTTT,"-0.3 Bmut (0 = wild type, -1 = scrambled)"
13,ACAGTGTGCAGACTTGGACCCTGCCCTTTCTTT,"-0.1 Bmut (0 = wild type, -1 = scrambled)"
14,ATAGTGTGCAGACTTGGACCCTGCCCCTTCTTT,"0.19 Bmut (0 = wild type, -1 = scrambled)"
15,ATAGTGTGCAGACTTGGACACTGCCCTTTCTTT,"-0 Bmut (0 = wild type, -1 = scrambled)"
